Laboratory results published in paper PMC7819943, “Rice protein-binding microarrays: a tool to detect cis-acting elements near promoter regions in rice”.
In all, about 35,000 sequences were measured (“fluorescence intensity (a.u.)”: median about 10,000, highest 2% from about 52,000 on). The entries come from a sample that favours the highest values as a whole.

Molecular target: T1, OsWOX13 (Oryza sativa, UniProt Q5QMM3 1-267)
T1 sequence: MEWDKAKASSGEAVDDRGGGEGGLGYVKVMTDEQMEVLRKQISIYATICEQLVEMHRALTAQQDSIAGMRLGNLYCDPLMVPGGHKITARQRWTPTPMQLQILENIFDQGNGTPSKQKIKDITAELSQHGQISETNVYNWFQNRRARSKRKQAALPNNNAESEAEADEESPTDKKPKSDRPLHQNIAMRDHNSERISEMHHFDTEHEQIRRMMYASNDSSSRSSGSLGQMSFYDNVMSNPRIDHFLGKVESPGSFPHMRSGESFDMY
Assay: protein-binding microarray (RPBM); PBS, 2% BSA, 51.3 ng/ul salmon testes DNA, 50 uM zinc acetate, 200 nM TF, 25 C, 1 h; high values mean tight binding
Conditions: protein: recombinant; tags: N-terminal polyhistidine and DsRed monomer fusion (pET32a); label: CyDye5-dUTP incorporated in the synthesized complementary strand; 3' TTTTT single-stranded linker to array surface; dsDNA, one strand shown
Outline: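 Polyhistidine-tagged DsRed fusions of transcription factors, joined at the N-terminus, were expressed in E. coli BL21-CodonPlus and isolated on Ni–NTA. They were incubated at 200 nM for 1 h at 25 °C on a custom Agilent array, double-stranded and BSA-blocked, in PBS with 2% BSA, salmon testes DNA and 50 µM zinc acetate. The binding signal is per-feature fluorescence intensity (arbitrary units) read on an Axon 4000B scanner after washing.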

Sequence	binding signal
GTGGCATTTAGGTAATTAATTTAGTTTTATTTGTTACCTGCGGAGTCACCTAGTGCAG	10200 fluorescence intensity (a.u.)
CTTAATTACAAATTTGAAATTAATTTGCTAGGTATGTTTACGGAGTCACCTAGTGCAG	63900 fluorescence intensity (a.u.)
TCCATTAACATTTGCCATTATCGTACTGACTTTCGTACGACGGAGTCACCTAGTGCAG	3710 fluorescence intensity (a.u.)
CCCGTGGCTCGACTTGATGGCGTGGAGAATGGACGAGTACCGGAGTCACCTAGTGCAG	6970 fluorescence intensity (a.u.)
TAATAATTATAATTAATTACCGGAGTTACTTATTCTAAACCGGAGTCACCTAGTGCAG	60400 fluorescence intensity (a.u.)
TGGGCGGTTAATTTGACTTCGATGTTCAGTACCTTGTGGGCGGAGTCACCTAGTGCAG	4180 fluorescence intensity (a.u.)
TTTACAAACACGCAAATTAAAATTTTATTTATACAATTAACGGAGTCACCTAGTGCAG	4180 fluorescence intensity (a.u.)
AAAATTTAAATTTTCAGGCTTAAATTTGAAATTGATTTTACGGAGTCACCTAGTGCAG	7780 fluorescence intensity (a.u.)
CATCCAATCAGTTTAGACAAGGTAAAGTCTCATTTTCACACGGAGTCACCTAGTGCAG	17800 fluorescence intensity (a.u.)
GAGAACTCTAATGAATTAGATTATATTCATGCTTGTTGATCGGAGTCACCTAGTGCAG	5820 fluorescence intensity (a.u.)
ATTAATCCATAATTAGCAAATGTTTACTGTAGCATCACATCGGAGTCACCTAGTGCAG	13800 fluorescence intensity (a.u.)
GGGTGTGTAAGGGTAGGTGGAGGGGTGGGTGATGCGAGATCGGAGTCACCTAGTGCAG	4470 fluorescence intensity (a.u.)
ACTATCGTAGGTAGCCAATCAATTTAACATTTCACTCAAGCGGAGTCACCTAGTGCAG	3630 fluorescence intensity (a.u.)
ATTTTGATTAAATGGTGATCAGCCAAAGCATTTGCCATCCCGGAGTCACCTAGTGCAG	39300 fluorescence intensity (a.u.)
TTCGATCCTGACTGGAATTGGATGCCTAGTTTGCCTTGCCCGGAGTCACCTAGTGCAG	4190 fluorescence intensity (a.u.)
TATACAATTATTTAAACAAAATTACCACTTTGCTACAACTCGGAGTCACCTAGTGCAG	8450 fluorescence intensity (a.u.)
GTCATCAATGATTCAGTGTTAACTACTCCATTTCTAGAAACGGAGTCACCTAGTGCAG	3880 fluorescence intensity (a.u.)
GAGTTTAATTAATTAATTTCTTAAAATTGATGTCATCACACGGAGTCACCTAGTGCAG	54800 fluorescence intensity (a.u.)
TGTTTTCCTAAGTGATTGGTGGGAAACCTCGTAGGATAAGCGGAGTCACCTAGTGCAG	9180 fluorescence intensity (a.u.)
AATTGGCTTGGCTAATTAATTACTCCATTTGCGAACATGGCGGAGTCACCTAGTGCAG	4010 fluorescence intensity (a.u.)
ATTTGATTTTCTGTCTTTTCTTCAACTCGATTTTGTTAAACGGAGTCACCTAGTGCAG	8770 fluorescence intensity (a.u.)
GGTATAACCTAAAGTTTATCCGTTTGTAGAGCGAATGTTTCGGAGTCACCTAGTGCAG	14400 fluorescence intensity (a.u.)
TTTCAGTTATTTCCTAATTATATTTCTATATGGACTTAGTCGGAGTCACCTAGTGCAG	9980 fluorescence intensity (a.u.)
TTATCCAAAACGTCAATTAATATAGAACTAGAGTGAGTACCGGAGTCACCTAGTGCAG	4500 fluorescence intensity (a.u.)
TCAAAATCAGTTTGAGTAAATTTTATTTTGGTTCAACTTTCGGAGTCACCTAGTGCAG	6800 fluorescence intensity (a.u.)
TCTGACCATTATTAATTTCTAGCAACTAGCAATTTTGTGCCGGAGTCACCTAGTGCAG	6120 fluorescence intensity (a.u.)
TTGGTGTAATTGACATGCGGGCCCACAATTTTATTATTTTCGGAGTCACCTAGTGCAG	23800 fluorescence intensity (a.u.)

Sequence	binding signal
AATGATCTGATGGATGTTCTCTCACGTTCAAATCAGAGGCCGGAGTCACCTAGTGCAG	8430 fluorescence intensity (a.u.)
GGGTCAGGGTGGGCGTGGATTGATATTTTAATACGAATAACGGAGTCACCTAGTGCAG	10800 fluorescence intensity (a.u.)
AGAATATGATTTTAAAATTAATTTTAGGGGAGGGTTTTACCGGAGTCACCTAGTGCAG	26000 fluorescence intensity (a.u.)
GCTGACTAATTATGTAACAGGGGTCAAACAAGTAGGTGGACGGAGTCACCTAGTGCAG	20400 fluorescence intensity (a.u.)
GATAATTGAGGGATTATTTTATGGATATACTAGATCTGCACGGAGTCACCTAGTGCAG	52400 fluorescence intensity (a.u.)
TTAATTGATTGATTGATTGATTAATCCGTTGTGAATCTAACGGAGTCACCTAGTGCAG	61500 fluorescence intensity (a.u.)
TGGACATTGACAAAATCACAGATCCAGTAAGTACTAGTATCGGAGTCACCTAGTGCAG	3170 fluorescence intensity (a.u.)
TTTGATTGTGGTTATTGCACTGAAATTTTACAGATATTGTCGGAGTCACCTAGTGCAG	31800 fluorescence intensity (a.u.)
AGCTAATAATTACTAATTACTAAGTAATACTTCCTCTGTTCGGAGTCACCTAGTGCAG	41700 fluorescence intensity (a.u.)
CTTAAATCATGATGATTTTATTGGTTGTTGGCATGCACAGCGGAGTCACCTAGTGCAG	30500 fluorescence intensity (a.u.)
GAAAATTATGTACATCCTCCGCTTAAAGATGACTATGAATCGGAGTCACCTAGTGCAG	4540 fluorescence intensity (a.u.)
ATGTGTCAATTAATTATTTGCCACTCGCTGTCTATGACATCGGAGTCACCTAGTGCAG	28300 fluorescence intensity (a.u.)
ACTTTTCTATTTAATTTTATCTATTTTCTTAATAACTATGCGGAGTCACCTAGTGCAG	4340 fluorescence intensity (a.u.)
CCTAATTACGCCATGATTTGATAATATGATGCTACAATAACGGAGTCACCTAGTGCAG	39600 fluorescence intensity (a.u.)
TGATTAAATATAACTAAACTGTCAACGACATAATGCATTACGGAGTCACCTAGTGCAG	3470 fluorescence intensity (a.u.)
AAGAATTAATTAATGTTTAACTAGATGGCCTTATTATCTCCGGAGTCACCTAGTGCAG	34300 fluorescence intensity (a.u.)
AATTGATTATTCCTAACAACATTCCGCGGATTAATTTTCTCGGAGTCACCTAGTGCAG	15500 fluorescence intensity (a.u.)
TTGATTTGATTGGGTTGGTTCCAAATTATATTCTGTGATTCGGAGTCACCTAGTGCAG	57600 fluorescence intensity (a.u.)
ACTGTGACACATGATGAACTGTTTATTTTGCATGATCTATCGGAGTCACCTAGTGCAG	5480 fluorescence intensity (a.u.)
TTGTAATTAGTAGGGTGATTACTATTTGGTAATCATAAGTCGGAGTCACCTAGTGCAG	33000 fluorescence intensity (a.u.)
GTTAGTAATGTTGATTAGTGCATGGCTTATTTGGTTGCACCGGAGTCACCTAGTGCAG	15600 fluorescence intensity (a.u.)
TTAATTAATTTCTCTAATGATTCTCAATCTTGTGTTCTTCCGGAGTCACCTAGTGCAG	28300 fluorescence intensity (a.u.)
ACATTAATGTGATTTCCCATTTCTACCCTATAGTTCAACACGGAGTCACCTAGTGCAG	12800 fluorescence intensity (a.u.)
CAGGTAATGGATTGATTGCAGGGTTGGGATTTGACCAGGTCGGAGTCACCTAGTGCAG	51800 fluorescence intensity (a.u.)
GTAAATTGATTTGTATATGGCCATTTCCAACCCAAAACACCGGAGTCACCTAGTGCAG	56300 fluorescence intensity (a.u.)
GTGATTGACTGATTGTGTGATTGTGTGAAGTGTATTGGTTCGGAGTCACCTAGTGCAG	65000 fluorescence intensity (a.u.)
